Source: PubChem (National Center for Advancing Translational Sciences (NCATS))
TDP1 cell CPT: qHTS for Inhibitors of human tyrosyl-DNA phosphodiesterase 1 (TDP1): qHTS in cells in presence of CPT; chicken DT40 Tdp1-/-;hTDP1 cells + 20 nM CPT, ATP luminescence, 48 h; Potency, µM (titrated, usually from 46.2 µM), hits mostly inhibitors; 420,000 compounds, 12% hits; AID 686979, 2013; also: nearly all actives have a fitted effect of over 55% in size
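Cell growth measured by CellTiter-Glo luminescence after a minimum 48 h, 37 C compound exposure with 20 nM CPT in Tdp1-knockout DT40 cells stably expressing hTDP1, seeded 400/well; qHTS titration format.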
ATXN2 expr inh: Primary qHTS for Inhibitors of ATXN expression | HEK-293 ATXN2-luciferase reporter, luminescence, 24 h | Potency, µM (top dose mostly 57 µM), hits mostly inhibitors | 360,000 compounds, 0.72% hits | AID 1745845, 2022; also: nearly all actives have a fitted effect of over 55% in size
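qHTS (up to 57 uM final) was run with 24 h compound exposure of reporter cells at 37 °C. Each well was multiplexed: SteadyGlo luminescence measured ATXN2-luciferase expression after a fluorogenic Gly-Phe-AFC viability readout (25 uM final).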
HepG2 viability: qHTS for Inhibitors of TGF-b: Cytotox Counterscreen; AID 588856, 2011; Potency, µM (doses to about 46.1 µM), most hits filed as cytotoxic; HepG2 CAGA-GFP viability, ATP luminescence, 18 h; 410,000 compounds, 0.76% hits
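CellTiter-Glo luminescence gave cytotoxicity after 18 hours at 37 degrees C. The cells were HepG2 CAGA-GFP in 1% FBS DMEM, stimulated with 500 pg/mL TGF-beta after compound addition. %Activity was normalised to no-cell wells (complete cell-killing) and DMSO (no toxicity), and curves were fitted and classified.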
ATXN viability: Viability Counterscreen for Primary qHTS for Inhibitors of ATXN expression; S2 cells (HEK-293 line with an ATXN2-luciferase reporter) viability, CellTiter-Fluor protease fluorescence, 24 h; Potency, µM (highest dose often 56.7 µM), most hits filed as cytotoxic; 400,000 compounds, 0.49% hits; AID 651635, 2014; also: nearly all actives have a fitted effect of over 40% in size
TGFb SMAD3 inh: qHTS for Inhibitors of TGF-b; HepG2 CAGA-GFP TGF-b/SMAD3 reporter, GFP fluorescence, 18 h; TGF-beta stimulated, 500 pg/mL final; 410,000 compounds, 1.2% hits; Potency, µM (doses to about 46.1 µM), actives largely listed as inhibitors; AID 588855, 2011; also: nearly all actives have a fitted effect of over 65% in size
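GFP signal (ex488/em500-530) from TGF-beta-stimulated HEPG2 CAGA-GFP cells, 500 pg/mL final, 18 h at 37 degrees C in DMEM plus 1% FBS, normalized to unstimulated and DMSO-stimulated controls.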
TDP1 cell noCPT: qHTS for Inhibitors of human tyrosyl-DNA phosphodiesterase 1 (TDP1): qHTS in cells in absence of CPT; DT40 Tdp1-/- hTDP1 cells, no CPT, ATP luminescence, 48 h; Potency, µM (doses to about 46.2 µM), most hits filed as inhibitors; 420,000 compounds, 15% hits; also: nearly all actives have a fitted effect of over 55% in size
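Seeded 400 DT40-hTDP1 cells/well (vehicle DMSO, no 20 nM CPT); pinned compounds; ≥48 hr at 37 °C; CellTiter-Glo luminescence as viability measure.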
Each line names hits and unclear results; the compound was inactive in the other large screens. Compounds with a hit are over-represented: about 17% of the library has one in this group of screens. Calls follow the shape of the dose curve; as a rule, active = well fitted curve in the direction sought with a large enough effect; inconclusive = small, poorly fitted or top-dose-only effect, or another doubt; inactive = no such curve, though single readings can be large; an effect the other way counts as inactive or inconclusive.

COc1ccc(-c2cn3c(n2)sc2cc(C(=O)NCCCN4CCCCCC4)ccc23)cc1	TDP1 cell CPT 2.9µM, TGFb SMAD3 inh inconclusive, TDP1 cell noCPT 3.3µM (no result: ATXN2 expr inh, ATXN viability)
CCOC(=O)c1cnc2c(ccc3ccccc32)c1NCCCN(C)C	TDP1 cell CPT inconclusive, TGFb SMAD3 inh inconclusive, TDP1 cell noCPT inconclusive
COc1ccc(-c2nc3cnc(OC)nc3n(CCc3ccccc3)c2=O)cc1	none (no result: ATXN2 expr inh, HepG2 viability, ATXN viability, TGFb SMAD3 inh)
O=C(/C=C/c1ccccc1[N+](=O)[O-])c1ccccc1Br	TDP1 cell CPT 21µM, ATXN2 expr inh inconclusive, ATXN viability inconclusive, TGFb SMAD3 inh inconclusive, TDP1 cell noCPT 8.2µM
CC(=O)N1CCCc2cc(S(=O)(=O)N(C)Cc3ccccc3)ccc21	TDP1 cell CPT inconclusive, TDP1 cell noCPT 20.6µM
CC(C)Cn1c(SCC(=O)N2CCN(S(=O)(=O)c3ccccc3)CC2)nc2ccccc21	TDP1 cell CPT 18µM, ATXN2 expr inh inconclusive, TGFb SMAD3 inh inconclusive, TDP1 cell noCPT inconclusive
Cc1cc(C(C)(C)C)cc(C)c1Cn1c2[n+](c3ccc(C(F)(F)F)cc31)CCCCC2	TDP1 cell CPT 2.1µM, ATXN2 expr inh inconclusive, TGFb SMAD3 inh inconclusive, TDP1 cell noCPT 1.8µM
Oc1ccc(N2CCN(C(c3ccc(Cl)cc3)c3nnnn3Cc3ccc(F)cc3)CC2)cc1 (stereo not given)	TDP1 cell CPT inconclusive, TGFb SMAD3 inh inconclusive, TDP1 cell noCPT inconclusive (no result: ATXN2 expr inh, ATXN viability)
Cc1ccc(C2(C)NC(=O)N(CC(=O)Nc3ccc(-c4nc5ccc(C)cc5s4)cc3)C2=O)cc1 (stereo not given)	TDP1 cell CPT inconclusive, TDP1 cell noCPT 10.3µM
CCOc1ccc(N2C(=O)CC(SCC(=O)O)C2=O)cc1 (stereo not given)	none
O=C(COC(=O)c1cncc(Br)c1)NC1CCCCCC1	none
Cc1cc(C)cc(N=c2c([N+](=O)[O-])nn(-c3ccc4c(c3)OCCO4)n2O)c1	TDP1 cell CPT 2.6µM, TGFb SMAD3 inh inconclusive, TDP1 cell noCPT 2.9µM
O=C(CCCn1c(=O)c2cccn2c2cccnc21)NCCc1ccc(Cl)cc1	TDP1 cell CPT 21µM, TGFb SMAD3 inh inconclusive, TDP1 cell noCPT 23µM
CCOC(=O)C(CC)n1nc(C)n2c(cc3sccc32)c1=O (stereo not given)	TDP1 cell CPT 12µM, TDP1 cell noCPT 12µM
O=C(NNC(=O)C12CC3CC(CC(C3)C1)C2)c1ccccn1	TDP1 cell CPT 4.1µM, ATXN2 expr inh inconclusive, ATXN viability inconclusive, TGFb SMAD3 inh inconclusive, TDP1 cell noCPT 5.2µM
CC(C)(C)c1ccc(C(=O)Nc2ccc(O)c3c(=O)cc(-c4cccc(Cl)c4)oc23)cc1	TDP1 cell CPT 5.8µM, TDP1 cell noCPT 7.31µM
O=C(Nc1ccccc1N1CCOCC1)c1cnccn1	TDP1 cell noCPT inconclusive (no result: ATXN2 expr inh)
CN(c1ccc(C(=O)NCCSC(C)(C)C)cc1)S(=O)(=O)c1ccccc1	TDP1 cell CPT inconclusive, TDP1 cell noCPT inconclusive
Cc1cc(C(=O)CSc2nnc(Nc3ccccc3)s2)c(C)n1CC1CCCO1 (stereo not given)	TDP1 cell CPT 12µM, TGFb SMAD3 inh inconclusive, TDP1 cell noCPT inconclusive
CCN=C1NN=C(c2cc(C)n(Cc3ccco3)c2C)CS1	TDP1 cell CPT 16.4µM, ATXN2 expr inh inconclusive, TDP1 cell noCPT 18.4µM
CCN(C(=S)Nc1ccc(Oc2ccccc2)cc1)c1ccccc1	TDP1 cell noCPT inconclusive
COc1ccccc1NC(=S)NCc1ccc(S(N)(=O)=O)cc1	none
Cc1ccc(S(=O)(=O)Nc2ccccc2C(=O)N2CCN(C)CC2)cc1	none
CN(C(=O)COC(=O)C(C)(C)Oc1ccc(Cl)cc1)c1c(N)n(Cc2ccccc2)c(=O)[nH]c1=O	TDP1 cell noCPT inconclusive
Cc1cccc(CCNC(=O)c2nnc(Cc3ccc(Cl)cc3)o2)c1	none
Cc1ccccc1Nc1c(-c2cccnc2)nc2ccc(Cl)cn12	TDP1 cell CPT 12µM, ATXN2 expr inh inconclusive, ATXN viability inconclusive, TDP1 cell noCPT inconclusive
CCOc1cc(N2CCOCC2)c(OCC)cc1NC(=O)c1cnccn1	TDP1 cell CPT 21µM, TDP1 cell noCPT 23µM
CCCCC(NC(C)=O)c1nc2ccccc2n1CCC (stereo not given)	TDP1 cell CPT inconclusive, TDP1 cell noCPT 5.8µM
COc1ccc(OCC2c3cc(OC)c(OC)cc3CCN2C(=O)C(C)C)cc1 (stereo not given)	TDP1 cell CPT inconclusive, TDP1 cell noCPT 23.1µM
COc1ccccc1CN1CC(C(=O)NCc2ncccc2C)CCC1=O (stereo not given)	none
CCOc1ccc(N2C(=O)CC(SCc3nc4ccccc4[nH]3)C2=O)cc1 (stereo not given)	TDP1 cell CPT 16µM, TDP1 cell noCPT inconclusive
CC[C@H](C)[C@@H](C(=O)NCCCCCCCCCCC(=O)N1CCNCC1)n1cc(CCCCCN)nn1	TDP1 cell noCPT inconclusive
CCOc1ccc(C2CC(c3ccc(F)cc3)n3ncnc3N2)cc1 (stereo not given)	TDP1 cell CPT inconclusive, ATXN viability inconclusive, TDP1 cell noCPT 21µM
Cc1ccc(NC(=O)Cn2nc3c(cc2=O)CCCC3)cc1Cl	none (no result: ATXN2 expr inh, ATXN viability)
COCC(C)n1c(SCC(=O)N2CCc3ccccc3C2)nc2ccccc2c1=O (stereo not given)	TDP1 cell CPT 2.3µM, TDP1 cell noCPT 1.8µM
CSc1cccc(CN2CCN(CCC(C)C)C(CCO)C2)c1 (stereo not given)	TDP1 cell noCPT inconclusive
Cc1ccc(NC(=O)Nc2nnc(SCC(=O)N(C(C)C)C(C)C)s2)cc1	TDP1 cell CPT 18µM, TDP1 cell noCPT 16µM (no result: ATXN2 expr inh, ATXN viability)
Cc1nn(-c2ccccc2)c(-n2cccc2)c1C(=O)N1CCN(c2ccccc2)CC1	TDP1 cell CPT inconclusive, TGFb SMAD3 inh inconclusive, TDP1 cell noCPT 23.1µM
CCCn1c(=N)n(CC(=O)c2ccco2)c2ccccc21	none
COCCN(C(=O)CSc1cc(C)c2ccccc2n1)c1c(N)n(CC(C)C)c(=O)[nH]c1=O	none
